# Source: PubChem BioAssay (NCI)
# Compounds without any hit were thinned out: in the full panel of roughly 79,000, 15% have a hit. Values without a mark were called inactive. The source made the active and inactive calls. No stated cut-off is given here; in the data, active means growth inhibition above about 70%; inactive means the rest.
# What was measured:
# [1] = NCI Yeast Anticancer Drug Screen. Data for the rad52 strain (AID 147);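 further: 0% = growth of vehicle-treated control cultures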; settings: S. cerevisiae rad52 mutant growth inhibition, hits give high values
# Outline: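 Compounds are applied to a genetically defined yeast strain lacking normal DNA damage repair, and inhibition of growth is expressed relative to cultures given vehicle only.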
# [2] = NCI Yeast Anticancer Drug Screen. Data for the wt1 strain (AID 149);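 further: 0% = growth of vehicle-treated wt1 cultures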; settings: S. cerevisiae wt1 strain (SPY 50644) growth inhibition, hits give high values
# Outline: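 Compounds are added to wt1 yeast cultures. Growth is then measured. Inhibition is expressed relative to vehicle-treated controls.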
# [3] = NCI Yeast Anticancer Drug Screen. Data for the rad50EPP+ strain (AID 151);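 further: 0% = growth of vehicle-treated control cultures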; settings: S. cerevisiae rad50 mutant strain, hits give high values
# Outline: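 Compounds were applied to the rad50EPP+ yeast strain, which bears a defined DNA repair alteration, and growth inhibition was determined relative to vehicle-treated cultures.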
# [4] = NCI Yeast Anticancer Drug Screen. Data for the mgt1 strain (AID 153); settings: S. cerevisiae mgt1 mutant growth inhibition, hits give high values
# Outline: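 Strain: mgt1 yeast, one of a set carrying defined DNA damage repair or cell cycle control alterations. Compound-treated growth compared with vehicle.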
# [5] = NCI Yeast Anticancer Drug Screen. Data for the rad50 strain (AID 155);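 further: 0% = growth of vehicle-only cultures of the same strain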; settings: S. cerevisiae rad50 strain growth inhibition, hits give high values
# Outline: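 Inhibition values express reduced yeast growth in compound-treated cultures relative to vehicle-treated controls.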
# [6] = NCI Yeast Anticancer Drug Screen. Data for the mec2-1 strain (AID 157); settings: S. cerevisiae mec2-1 strain, hits give high values
# Outline: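 Strain: mec2-1 (DNA repair/cell cycle alteration). Compound exposure, then growth measured; inhibition expressed relative to vehicle.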
# [7] = NCI Yeast Anticancer Drug Screen. Data for the rad14 strain (AID 159);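 further: 0% = growth of vehicle-treated control cultures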; settings: S. cerevisiae rad14 strain growth inhibition, hits give high values
# Outline: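 A mutant yeast strain defective in DNA damage repair is treated with compound; inhibition of its growth is scored against untreated, vehicle-exposed cultures.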
# [8] = NCI Yeast Anticancer Drug Screen. Data for the sgs1 mgt1 strain (AID 161);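 further: 0% = growth of cultures given vehicle only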; settings: S. cerevisiae sgs1 mgt1 strain, hits give high values
# Outline: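 Test agents were incubated with a DNA-repair-mutant yeast strain. Growth was then read and compared against vehicle-treated controls.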
# [9] = NCI Yeast Anticancer Drug Screen. Data for the CLN2oe strain (AID 163);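 further: 0% = growth of vehicle-only control cultures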; settings: S. cerevisiae CLN2oe strain, hits give high values
# Outline: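 Growth of a genetically modified yeast strain is measured after compound exposure and compared with cultures given vehicle alone.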
# [10] = NCI Yeast Anticancer Drug Screen. Data for the cln2 rad14 strain (AID 165);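 further: 0% = growth equal to vehicle treated cultures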; settings: S. cerevisiae cln2 rad14 strain, hits give high values
# Outline: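 Compounds are applied to the cln2 rad14 yeast strain, and growth is then compared with that of vehicle-treated cultures to give inhibition.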
# [11] = NCI Yeast Anticancer Drug Screen. Data for the bub3 strain (AID 167); settings: S. cerevisiae bub3 mutant strain, hits give high values
# Outline: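 Steps: expose the mutant yeast strain to compound; grow alongside vehicle-treated cultures; measure growth; express inhibition against the vehicle cultures.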
# [12] = NCI Yeast Anticancer Drug Screen. Data for the wt2 strain (AID 169);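 further: 0% = growth of vehicle-treated yeast cultures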; settings: S. cerevisiae wt2 strain growth inhibition, hits give high values
# Outline: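 This strain belongs to a panel of yeast strains with defined genetic alterations in DNA damage repair or cell cycle control. Compounds are applied, and growth inhibition is measured against vehicle-treated cultures.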
# [13] = NCI Yeast Anticancer Drug Screen. Data for the mlh1 strain (AID 171);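 further: 0% = growth of vehicle-treated control cultures of the same strain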; settings: S. cerevisiae mlh1 strain growth inhibition, hits give high values
# Outline: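 Growth of the mutant yeast strain after compound exposure, expressed as inhibition relative to vehicle-only controls.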
# [14] = NCI Yeast Anticancer Drug Screen. Data for the sgs1 strain (AID 173);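 further: 0% = growth of vehicle-only control cultures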; settings: S. cerevisiae sgs1 mutant, hits give high values
# Outline: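 Growth of a yeast strain bearing a defined genetic alteration is measured after compound treatment. Inhibition is expressed relative to vehicle-only controls.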
# [15] = NCI Yeast Anticancer Drug Screen. Data for the mlh1 rad18 strain (AID 175); settings: S. cerevisiae mlh1 rad18 strain growth inhibition, hits give high values
# Outline: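 Read-out is yeast growth inhibition, calculated against vehicle-only controls. The compound was applied to a strain engineered with DNA damage repair alterations.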
# [16] = NCI Yeast Anticancer Drug Screen. Data for the rad18 strain (AID 177); settings: S. cerevisiae rad18 mutant growth inhibition, hits give high values
# Outline: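 Growth of the mutant yeast strain after compound exposure, normalised to vehicle-only cultures.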
# [17] = at 5.0 µM (retest, dose inferred, filed as 0.5)
# [18] = at 50.0 µM (retest, dose inferred, filed as 5.0)
smiles,measurement,setting,value
CCOC(=O)Nc1ccc(C)c(NC(=O)OCC)c1,growth inhibition,[1]; at 1.2 µM,3%
same,growth inhibition,[1]; at 3.7 µM,8%
same,growth inhibition,[1]; at 11.0 µM,15%
same,growth inhibition,[1]; at 33.0 µM,21%
same,growth inhibition,[1]; at 100.0 µM,23%
same,growth inhibition,[2]; at 1.2 µM,6%
same,growth inhibition,[2]; at 3.7 µM,13%
same,growth inhibition,[2]; at 11.0 µM,12%
same,growth inhibition,[2]; at 33.0 µM,15%
same,growth inhibition,[2]; at 100.0 µM,17%
same,growth inhibition,[3]; at 1.2 µM,4%
same,growth inhibition,[3]; at 3.7 µM,8%
same,growth inhibition,[3]; at 11.0 µM,19%
same,growth inhibition,[3]; at 33.0 µM,34%
same,growth inhibition,[3]; at 100.0 µM,47%
same,growth inhibition,[4]; at 1.2 µM,3%
same,growth inhibition,[4]; at 3.7 µM,9%
same,growth inhibition,[4]; at 11.0 µM,12%
same,growth inhibition,[4]; at 33.0 µM,12%
same,growth inhibition,[4]; at 100.0 µM,16%
same,growth inhibition,[5]; at 1.2 µM,5%
same,growth inhibition,[5]; at 3.7 µM,6%
same,growth inhibition,[5]; [17],22%
same,growth inhibition,[5]; at 11.0 µM,16%
same,growth inhibition,[5]; at 33.0 µM,19%
same,growth inhibition,[5]; [18],80% (active)
same,growth inhibition,[5]; at 50.0 µM,-1.75%
same,growth inhibition,[5]; at 100.0 µM,26%
same,growth inhibition,[6]; at 1.2 µM,4%
same,growth inhibition,[6]; at 3.7 µM,8%
same,growth inhibition,[6]; [17],-2%
same,growth inhibition,[6]; at 11.0 µM,11%
same,growth inhibition,[6]; at 33.0 µM,19%
same,growth inhibition,[6]; [18],14%
same,growth inhibition,[6]; at 50.0 µM,6%
same,growth inhibition,[6]; at 100.0 µM,20%
same,growth inhibition,[7]; at 1.2 µM,3%
same,growth inhibition,[7]; at 3.7 µM,7%
same,growth inhibition,[7]; at 11.0 µM,10%
same,growth inhibition,[7]; at 33.0 µM,15%
same,growth inhibition,[7]; at 100.0 µM,21%
same,growth inhibition,[8]; [17],11%
same,growth inhibition,[8]; [18],57%
same,growth inhibition,[8]; at 50.0 µM,4.65%
same,growth inhibition,[9]; at 1.2 µM,9%
same,growth inhibition,[9]; at 3.7 µM,13%
same,growth inhibition,[9]; at 11.0 µM,23%
same,growth inhibition,[9]; at 33.0 µM,23%
same,growth inhibition,[9]; at 100.0 µM,23%
same,growth inhibition,[10]; [17],11%
same,growth inhibition,[10]; [18],23%
same,growth inhibition,[10]; at 50.0 µM,-38.4%
same,growth inhibition,[11]; at 1.2 µM,2%
same,growth inhibition,[11]; at 3.7 µM,8%
same,growth inhibition,[11]; [17],35%
same,growth inhibition,[11]; at 11.0 µM,7%
same,growth inhibition,[11]; at 33.0 µM,13%
same,growth inhibition,[11]; [18],76% (active)
same,growth inhibition,[11]; at 50.0 µM,14.3%
same,growth inhibition,[11]; at 100.0 µM,13%
same,growth inhibition,[12]; at 1.2 µM,4%
same,growth inhibition,[12]; at 3.7 µM,8%
same,growth inhibition,[12]; at 11.0 µM,10%
same,growth inhibition,[12]; at 33.0 µM,14%
same,growth inhibition,[12]; at 100.0 µM,13%
same,growth inhibition,[13]; at 1.2 µM,3%
same,growth inhibition,[13]; at 3.7 µM,8%
same,growth inhibition,[13]; at 11.0 µM,14%
same,growth inhibition,[13]; at 33.0 µM,19%
same,growth inhibition,[13]; at 100.0 µM,23%
same,growth inhibition,[14]; at 1.2 µM,3%
same,growth inhibition,[14]; at 3.7 µM,6%
same,growth inhibition,[14]; at 11.0 µM,12%
same,growth inhibition,[14]; at 33.0 µM,20%
same,growth inhibition,[14]; at 100.0 µM,30%
same,growth inhibition,[15]; [17],34%
same,growth inhibition,[15]; [18],78% (active)
same,growth inhibition,[15]; at 50.0 µM,8.35%
same,growth inhibition,[16]; at 1.2 µM,8%
same,growth inhibition,[16]; at 3.7 µM,14%
same,growth inhibition,[16]; at 11.0 µM,30%
same,growth inhibition,[16]; at 33.0 µM,61%
same,growth inhibition,[16]; at 100.0 µM,82% (active)
S=C1N(c2ccc(Cl)cc2)C2=C(N=Nc3ccccc3)C(=Nc3ccccc3S2)N1c1ccccn1,growth inhibition,[1]; at 1.2 µM,8%
same,growth inhibition,[1]; at 3.7 µM,16%
same,growth inhibition,[1]; at 11.0 µM,51%
same,growth inhibition,[1]; at 33.0 µM,98% (active)
same,growth inhibition,[1]; at 100.0 µM,99% (active)
same,growth inhibition,[2]; at 1.2 µM,-3%
same,growth inhibition,[2]; at 3.7 µM,-3%
same,growth inhibition,[2]; at 11.0 µM,3%
same,growth inhibition,[2]; at 33.0 µM,29%
same,growth inhibition,[2]; at 100.0 µM,85% (active)
same,growth inhibition,[3]; at 1.2 µM,-11%
same,growth inhibition,[3]; at 3.7 µM,3%
same,growth inhibition,[3]; at 11.0 µM,61%
same,growth inhibition,[3]; at 33.0 µM,94% (active)
same,growth inhibition,[3]; at 100.0 µM,97% (active)
same,growth inhibition,[4]; at 1.2 µM,13%
same,growth inhibition,[4]; at 3.7 µM,15%
same,growth inhibition,[4]; at 11.0 µM,66%
same,growth inhibition,[4]; at 33.0 µM,99% (active)
same,growth inhibition,[4]; at 100.0 µM,99% (active)
same,growth inhibition,[5]; at 1.2 µM,6%
same,growth inhibition,[5]; at 3.7 µM,12%
same,growth inhibition,[5]; [17],41%
same,growth inhibition,[5]; at 11.0 µM,42%
same,growth inhibition,[5]; at 33.0 µM,95% (active)
same,growth inhibition,[5]; [18],99% (active)
same,growth inhibition,[5]; at 50.0 µM,98.5% (active)
same,growth inhibition,[5]; at 100.0 µM,99% (active)
same,growth inhibition,[6]; at 1.2 µM,20%
same,growth inhibition,[6]; at 3.7 µM,23%
same,growth inhibition,[6]; [17],3%
same,growth inhibition,[6]; at 11.0 µM,62%
same,growth inhibition,[6]; at 33.0 µM,99% (active)
same,growth inhibition,[6]; [18],100% (active)
same,growth inhibition,[6]; at 50.0 µM,98.5% (active)
same,growth inhibition,[6]; at 100.0 µM,99% (active)
same,growth inhibition,[7]; at 1.2 µM,14%
same,growth inhibition,[7]; at 3.7 µM,19%
same,growth inhibition,[7]; at 11.0 µM,40%
same,growth inhibition,[7]; at 33.0 µM,90% (active)
same,growth inhibition,[7]; at 100.0 µM,99% (active)
same,growth inhibition,[8]; [17],54%
same,growth inhibition,[8]; [18],99% (active)
same,growth inhibition,[8]; at 50.0 µM,99% (active)
same,growth inhibition,[9]; at 1.2 µM,-3%
same,growth inhibition,[9]; at 3.7 µM,-7%
same,growth inhibition,[9]; at 11.0 µM,3%
same,growth inhibition,[9]; at 33.0 µM,24%
same,growth inhibition,[9]; at 100.0 µM,69%
same,growth inhibition,[10]; [17],13%
same,growth inhibition,[10]; [18],99% (active)
same,growth inhibition,[10]; at 50.0 µM,98.5% (active)
same,growth inhibition,[11]; at 1.2 µM,22%
same,growth inhibition,[11]; at 3.7 µM,22%
same,growth inhibition,[11]; [17],53%
same,growth inhibition,[11]; at 11.0 µM,41%
same,growth inhibition,[11]; at 33.0 µM,84% (active)
same,growth inhibition,[11]; [18],99% (active)
same,growth inhibition,[11]; at 50.0 µM,98.3% (active)
same,growth inhibition,[11]; at 100.0 µM,98% (active)
same,growth inhibition,[12]; at 1.2 µM,-1%
same,growth inhibition,[12]; at 3.7 µM,-1%
same,growth inhibition,[12]; at 11.0 µM,4%
same,growth inhibition,[12]; at 33.0 µM,23%
same,growth inhibition,[12]; at 100.0 µM,50%
same,growth inhibition,[13]; at 1.2 µM,9%
same,growth inhibition,[13]; at 3.7 µM,12%
same,growth inhibition,[13]; at 11.0 µM,29%
same,growth inhibition,[13]; at 33.0 µM,94% (active)
same,growth inhibition,[13]; at 100.0 µM,99% (active)
same,growth inhibition,[14]; at 1.2 µM,9%
same,growth inhibition,[14]; at 3.7 µM,19%
same,growth inhibition,[14]; at 11.0 µM,52%
same,growth inhibition,[14]; at 33.0 µM,98% (active)
same,growth inhibition,[14]; at 100.0 µM,99% (active)
same,growth inhibition,[15]; [17],32%
same,growth inhibition,[15]; [18],99% (active)
same,growth inhibition,[15]; at 50.0 µM,99% (active)
same,growth inhibition,[16]; at 1.2 µM,9%
same,growth inhibition,[16]; at 3.7 µM,16%
same,growth inhibition,[16]; at 11.0 µM,44%
same,growth inhibition,[16]; at 33.0 µM,94% (active)
same,growth inhibition,[16]; at 100.0 µM,99% (active)
